Bioassay records deposited in PubChem by National Center for Advancing Translational Sciences (NCATS).
An excerpt weighted towards active compounds, which were near 11% of everything screened.
JMJD2A Tudor inh: blocks the human JMJD2A Tudor domain. Potency, µM (series often up to 114 µM), actives largely listed as inhibitors. O75164. AlphaScreen JMJD2A-Tudor / H3K4me3 peptide binding. 390,000 compounds, 4.4% hits. AID 504339; further: nearly all actives have a fitted effect of over 50% in size
BAZ2B inh: BAZ2B (human) inhibition; AID 504333; Q9UIF8; AlphaScreen BAZ2B-H3K14Ac peptide displacement; 360,000 compounds, 4.4% hits; Potency, µM (series often up to 114 µM), usual class: inhibitors; further: nearly all actives have a fitted effect of over 60% in size
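Complex of BAZ2B and biotin-H3K14Ac (50 nM apiece) forms over 30 min at RT, then faces library compounds up to 110 uM for another 30 min; AlphaScreen beads added, 20 min dark incubation, luminescence read.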
G9a block: G9a (human) methyltransferase inhibition. Q96KQ7. G9a H3K9 monomethylation, AlphaScreen, 2 h. Potency, µM (highest dose often 102 µM), actives largely listed as inhibitors. 350,000 compounds, 8.8% hits. AID 504332; further: nearly all actives have a fitted effect of over 75% in size
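Methyltransferase reactions run at room temperature for 2 h (20 nM enzyme, 500 nM biotin-H3K9 peptide, 20 uM SAM) after a 15 min compound preincubation; product detected by AlphaScreen beads and anti-H3K9me1 antibody.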
PLK1 PBD block: inhibitors of human PLK1 polo-box domain binding. Potency, µM, usual class: inhibitors. Plk1 PBD binding of FITC phosphopeptide, fluorescence polarization. AID 720504. P53350. 360,000 compounds, 2.8% hits; further: series mostly up to about 57 µM; nearly all actives have a fitted effect of over 65% in size
HP1b chromo inh: HP1-beta chromodomain-methylated histone interaction inhibition; P83916; AlphaScreen HP1-beta / biotin-H3K9me3 peptide binding; Potency, µM (top dose mostly 114 µM), hits mostly inhibitors; 390,000 compounds, 0.56% hits; AID 540317; further: nearly all actives have a fitted effect of over 70% in size
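HP1-beta protein (50 nM final) preincubated 30 min at room temperature with biotinylated H3(1-18)K9me3 peptide (50 nM) in PBS pH 7.4, 0.01% Tween-20, then compound added for 30 min. AlphaScreen streptavidin donor/nickel chelate acceptor beads (10 ug/mL final), 30 min dark, luminescence read.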
VDR inh: vitamin D3 receptor (human) inhibition; P11473; VDR-SRC2-3 peptide fluorescence polarization, 2 h; Potency, µM, usual class: inhibitors; 400,000 compounds, 0.93% hits
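Inhibition of the VDR/SRC2-3 peptide interaction is quantified by fluorescence polarization. Compounds (23 nl, pintool) incubate with the reagents for 2 hours at ambient room temperature.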
A number is an active result; - = inactive; ? = inconclusive; . = no result shown; [ ] = remark or other dose. The call rests on the fitted dose curve; in most records, active means well fitted curve in the direction sought with a large enough effect; inconclusive means small, poorly fitted or top-dose-only effect, or another doubt; inactive means no such curve, though single readings can be large; an effect the other way counts as inactive or inconclusive.

SMILES | JMJD2A Tudor inh | BAZ2B inh | G9a block | PLK1 PBD block | HP1b chromo inh | VDR inh
COc1ccc(NC2CCCN(C(=O)CSc3ccccn3)C2)cc1OC (stereo not given) | - | - | - | 23.8µM | - | -
O=C(NNc1ccccc1[N+](=O)[O-])Nc1ccc(F)cc1 | - | - | 3.5µM | - | - | ?
COCCN1C2=C(C(=O)CC(C)(C)C2)C(c2ccc(OC)c(OC)c2)C2=C1CC(C)(C)CC2=O | - | - | - | - | - | -
Cc1c(C(c2cccc(Br)c2)c2c(C)n(C)n(-c3ccccc3)c2=O)c(=O)n(-c2ccccc2)n1C | - | - | ? | - | - | -
Cc1cccn2cc(COc3ccc(-c4ccccc4)cc3)nc12 | - | ? | - | - | - | -
CCCCC(=O)NC(c1ccccc1)c1ccc2cccnc2c1O (stereo not given) | - | 40µM | - | - | - | -
COc1cc(Cl)c(C)cc1NC(=O)CCc1nc2cccnc2n1-c1ccccc1 | - | - | - | . | - | -
NC(=O)c1ccccc1NC(=O)CCCN1C(=O)CCC1=O | - | - | 45µM | - | - | -
OC(c1ccccn1)(c1ccccn1)c1ccccn1 | 56µM | 22µM | - | - | - | -
COc1ccc(C)cc1NC(=O)Cn1c(=O)ccc2cc(S(=O)(=O)N3CCC(C)CC3)ccc21 | - | - | - | . | - | -
CCN(CC)S(=O)(=O)c1ccc(OC)c(NC(=O)c2cc3c(=O)n4ccccc4nc3s2)c1 | - | - | 39.8µM | - | - | -
COc1ccc2[nH]c(C)c(CCNC(=S)Nc3cccc(C)c3)c2c1 | ? | 35.5µM | 44.7µM | - | - | -
O=C(Nc1ccccc1C(=O)O)/C(=C/c1ccc([N+](=O)[O-])cc1)NC(=O)c1ccc(Br)o1 | - | - | 44.7µM | - | - | -
O=C(N/N=C/C=C\c1ccco1)c1ccccn1 | 79µM | 56µM | 35µM | ? | ? | 79µM
CC(=O)Nc1cc(-c2ccccc2)ccc1O | - | - | 28µM | - | - | -
Cc1cc(C)cc(OCC(=O)Nc2ccc(N3CCCCC3)cc2)c1 | - | - | -[2.33 µM] | - | ? | -
CCC1=C(OC(=O)N(CC)CC)N2C(=O)OC(=NCCc3c[nH]c4ccccc34)[C@]2(Cc2ccccc2)[C@H]2C1=CC[C@H]1C(=O)N(C)C(=O)[C@H]12 | ? | - | - | - | - | -
COc1ccc(/C=C2\N=C(C)OC2=O)cc1OC | - | - | 35.5µM | - | - | ?
CC1(C)CC(=O)C(N=Nc2ccc(Cl)cc2)=C(O)C1 | - | - | - | - | - | -
O=C(Nc1nc(-c2ccccn2)cs1)c1cc(S(=O)(=O)N2CCOCC2)ccc1F | 79µM | 22µM | ? | ? | - | -
Cc1ccc(CN2CC(C(=O)N3CC(C)CC(C)C3)CC2=O)cc1 (stereo not given) | - | - | -[12.7 µM] | - | - | -
COc1ccccc1-c1noc(CCC(=O)Nc2cccc(C)c2)n1 | - | - | 35µM | - | - | -
O=C(Cc1ccccc1)NC1CCN(C(=O)NCc2ccccc2)CC1 | -[11.4 µM] | - | -[12.7 µM] | 27µM | - | -
Cc1ccc(SCCC(=O)N(C)C)cc1 | - | - | - | - | - | -
Cc1ccc(NC(=O)c2ccc(Cn3cc([N+](=O)[O-])cn3)cc2)c(C)c1 | - | - | - | - | - | -
SMILES | JMJD2A Tudor inh | BAZ2B inh | G9a block | PLK1 PBD block | HP1b chromo inh | VDR inh
CN(C)S(=O)(=O)c1ccc(C(=O)OCC(=O)NCc2ccco2)cc1 | -[11.4 µM] | 50µM | 50µM | - | - | -
Cc1cccc(C(=O)NC2CCN(C(=O)Nc3ccc(F)cc3)CC2)c1 | - | - | 79µM | - | - | -
O=C(CN1CCOCC1)N/N=C/c1cccc2ccccc12 | - | - | . | - | - | -
CCC(C)N1CCN(S(=O)(=O)c2ccc(NC(C)=O)cc2)CC1 (stereo not given) | 22.4µM | 56.2µM | 20µM | - | ? | -
COCc1cc(C)nc2sc(C(=O)N3CCCC3)c(N)c12 | ? | - | ? | - | - | -
Cn1c(CC(=O)Nc2ccccc2)n[nH]c1=S | 5µM | - | - | - | - | -
Cc1ccccc1-c1nc(C#N)c(N2CCC(C)CC2)o1 | ? | ? | 35µM | - | ? | -
CCN(CC)S(=O)(=O)c1ccc2oc(C(=O)NCc3ccccc3OC)c(C)c2c1 | - | - | - | . | - | -
COC(=O)c1sc2cccc(F)c2c1S(=O)(=O)N1CCN(c2ccccc2OC)CC1 | - | - | ? | . | - | -
O=C(COc1ccc2ccccc2c1)N/N=C/c1ccccn1 | ? | - | -[0.501 µM] | 19µM | ? | -
CNCC(O)Cn1c2c(c3ccccc31)CCCC2 (stereo not given) | 28.2µM | ? | 50.1µM | - | - | -
CCCCNC(=O)CS(=O)Cc1nc(-c2ccc(C)cc2)oc1C (stereo not given) | - | - | - | - | - | -
Cc1ccccc1Nc1cc(C)c2c(O)cccc2n1 | ? | ? | ? | - | - | -
Cn1c(=O)n(C)c2cc(CNCc3ccccc3)ccc21 | - | - | - | . | - | -
CN1C(C(=O)c2ccccc2)=C(N)c2ccccc2S1(=O)=O | - | - | - | - | - | -
Cc1ccc2oc(-c3ccc(NC(=O)c4oc5ccc(Cl)cc5c4C)cc3)nc2c1 | - | - | - | . | - | -
Cc1csc(=Nc2cccnc2)n1Cc1ccco1 | - | 45µM | - | - | - | -
O=C(CSc1ccc2ccccc2n1)NCc1ccc2c(c1)OCO2 | ? | - | ? | 24µM | - | -
Nn1c(SCC(=O)Nc2ccccc2Oc2ccccc2)nnc1C1CC1 | - | - | 50µM | - | - | -
CCOC(=O)C1(C)CCCCCN1C(=O)c1ccccc1F (stereo not given) | . | . | . | - | . | .
NS(=O)(=O)c1ccc(NC(=S)N2CCN(Cc3ccc4c(c3)OCO4)CC2)cc1 | - | - | - | 12µM | - | -
Cc1cccc(-c2nn(-c3ccccc3)cc2C(=O)N(C)CC(=O)Nc2ccc(N3CCOCC3)cc2)c1 | - | ? | 7.94µM | - | - | -
c1ccc(CN(Cc2ccccc2)Cc2nnc(-c3cc4ccccc4[nH]3)o2)cc1 | - | . | . | . | . | .
CCOc1ccc(-n2c(-c3ccc(Br)cc3)cc3c2CC(C)(C)CC3=O)cc1 | 12.6µM | 10µM | ? | . | ? | -
